This passage reports INHIBITION results from ChEMBL document CHEMBL4513216, “Probing the Open Global Health Chemical Diversity Library for Multistage-Active Starting Points for Next-Generation Antimalarials” (ACS Infect Dis, 2020).

Each structure is given as a SMILES string. Among all 69,000 compounds or so, about 8,600 (12%) showed an effect of 50% or more. The sample as a whole holds a higher share of strong results than the screen did.

This test has as its system Plasmodium berghei. As to the kind of experiment: Screen against P. berghei liver stage (PbLuc), transformed with Luciferase, at 10uM. As to conditions: tested at 10 uM. The format is functional, HepG2.
Take `Cn1cccc1C(=O)N1CCc2c(CNS(C)(=O)=O)cncc2C1`: the INHIBITION turned out to be -7.29%.
Regarding `O=S1(=O)CCN(CCCc2ccc(Cl)cc2)CC1`, the INHIBITION came out at 15%.
Turning to `c1ccc(N2CCCC3(CCN(Cc4nccs4)C3)C2)nc1` (stereo not drawn), the INHIBITION is 29.1%.
As to `Cn1ccnc1CN1CCc2ncnc(N3CCCC(C#N)C3)c2CC1` (stereo not drawn), the INHIBITION was 11.3%.
`Cc1nn(C)c2nc(N3CCCC3c3nccs3)sc12` (stereo not drawn): the INHIBITION is 49.9%.
`CCc1nc(C2CCCN2Cc2nnc(CC)o2)no1` (stereo not drawn): the INHIBITION is on record as -0.219%.
In the case of `CCc1nccc(CN2CCC(CNC(=O)C3CCC(C)CC3)C2)n1` (stereo not drawn), the INHIBITION is listed as 7.43%.
As to `Cc1cc(CSC2CCCN(c3cnn(C)c3)C2=O)no1` (stereo not drawn), the INHIBITION is 30.5%.
Take `Cc1noc(C(C)Nc2ccc(N3CCOCC3)cc2C)n1` (stereo not drawn): the INHIBITION is listed as 23.1%.
As to `CCN(CC)c1ccc(C(=O)NCc2cccnc2-n2cncn2)cn1`, the INHIBITION was 16.6%.
In the case of `Cc1c(Cl)c(C(F)(F)F)nn1C(C)C(=O)NC1CCN(C)CC1` (stereo not drawn), the INHIBITION came out at 26.8%.
Take `CCc1nc(CN(C)C(=O)CSC)no1`: the INHIBITION was -4.96%.
Next, `Cc1cc(NCCS(C)(=O)=O)nc2cc3c(cc12)CCC3`: 41.5%.
Take `Oc1ccc(C2Nc3ccccc3C3=NCCCN32)cc1` (stereo not drawn): the INHIBITION is on record as 36.4%.
For `c1ccc(-n2ccc(CN3CCCCC3Cn3cncn3)n2)cc1` (stereo not drawn), the INHIBITION is -10.1%.
In the case of `CCCN1CCC(CC(=O)N(C)CC(=O)c2ccc(O)cc2)CC1`, the INHIBITION stood at 56.1%.
Turning to `COc1ccc(F)c(CNC2CCCc3nc(N(C)C)ncc32)c1` (stereo not drawn), the INHIBITION amounted to 37.6%.
Next, `CC(OCC1CC1)C(=O)Nc1cccc(C(=O)Nc2ccncc2)c1` (stereo not drawn): 82.4%; `CCN(CC)c1ccc(C(=O)N2CCC(c3nc(C)no3)CC2)cn1`: 30.25%; `COCCN(Cc1ccccc1)C(=O)c1csc(-c2nnc[nH]2)n1`: 24.7%.
Next, `CC(c1cccnc1)N(C)Cc1cc2cc3c(cc2[nH]c1=O)OCO3` (stereo not drawn): 27.6%.
Take `OCc1nnc2n1CCN(c1cnccn1)C2`: the INHIBITION was 28.5%.
Take `COc1ccc(CCC(=O)N(C(C)C)C2CCOCC2)cc1`: the INHIBITION was -42.1%.
Regarding `Cc1nc(CN2CCC(N(C)Cc3nnc(C4CC4)n3C)C2)cs1` (stereo not drawn), the INHIBITION is given as 7.12%.
In the case of `CC(C)COCC(NC(=O)c1cnccn1)c1ccco1` (stereo not drawn) it was -26.6%.
With `Cc1nc(C)c(C(=O)N2Cc3ccccc3OCC2Cn2ccnc2)s1` (stereo not drawn), the INHIBITION came out at 51.7%.
For `Cc1ccc(C)c(CC(=O)NC2CCS(=O)(=O)CC2)c1`, the INHIBITION is 41.5%.
In the case of `CNc1nc(C)cc(NC2CCCN(C3Cc4ccccc4C3)C2)n1` (stereo not drawn) it was 83.9%; in that of `c1cnnc(N2CCCC2CNCc2nc(-c3ccsc3)no2)c1` (stereo not drawn), 27.9%.
Next, `COCC1CC2(CCN(c3ccc(C)nn3)CC2)CN1C(C)C` (stereo not drawn): 16.8%; `O=C1CC2(CCN(Cc3ncc[nH]3)CC2)CN1Cc1ccc(Cl)cc1`: 12.4%; `Cc1c(C(=O)NCCN2C(=O)CCC2=O)sc2ccc(F)cc12`: -64.6%.
Consider `CCOc1cccc2c1OCC(=O)N(c1ccc3c(c1)OCO3)C2`, for which the INHIBITION is 14.9%.
In the case of `O=C(Cn1cccn1)NCC(c1cccs1)N1CCCC1` (stereo not drawn), the INHIBITION is 28%.
Regarding `O=C(Cc1ccc2c(c1)OCC2)Nc1nn[nH]n1`, the INHIBITION was 23.1%.
For the compound `CC(=O)NCc1cc2n(n1)CCN(Cc1ccccc1OC(F)(F)F)C2`, the INHIBITION is reported as 53.8%.
With `Cn1cc(CN2CC[C@@H]3[C@@H]2CCN3Cc2ccc3c(c2)OCO3)cn1`, the INHIBITION stood at 60.5%.
For `Cc1nc(C(=O)N2CCCCC2)nn1-c1ccccc1Cl`, the INHIBITION stood at 4.52%.
Regarding `c1ccc(Cn2cc(CNc3ncnc4c3CCNCC4)cn2)cc1`, the INHIBITION was determined as 23.6%.
For the compound `Cc1ccc(C)c(CC(=O)NC2CCC(N3C(=O)CCC3=O)CC2)c1` (stereo not drawn), the INHIBITION is 50.1%.
Turning to `Cc1ccsc1-c1nccn1C1CC(=O)N(C(C)C)C1` (stereo not drawn), the INHIBITION came to 35.8%.
Consider `COc1ccc(C)cc1C(=O)NC1(C#N)CCOCC1`, for which the INHIBITION was determined as 42.1%.
As to `CN(C)CCN(Cc1ccc(Cl)cc1)C(=O)c1ccncc1`, the INHIBITION stood at 10.6%.
Regarding `CSc1ccc(S(=O)(=O)NC2CNC(=O)C2)cc1` (stereo not drawn), the INHIBITION is 42.1%.
Regarding `O=C(NCc1cc2ccccc2s1)c1cc(CN2CCCC(O)C2)on1` (stereo not drawn), the INHIBITION worked out at 50.8%.
As to `Cc1nc(C)n(CC2CCCN(c3ccnc(-c4ccccc4)n3)C2)n1` (stereo not drawn), the INHIBITION is on record as 26.6%.
Next, `Cc1ccc(CNC(=O)CN2CCCC(Cn3cncn3)C2)cc1` (stereo not drawn): 31.8%.
As for `COc1cccc(CC(=O)N2CCCC2c2nc(C)c(C)c(O)n2)c1` (stereo not drawn), the INHIBITION came to 50.8%.
Next, `O=C(NCc1cccnc1)c1nc2c(s1)CCCN2C(=O)C1CC1`: 27.6%; `Cc1nc(C2CCN2c2ncccn2)cc(N(C)C)n1` (stereo not drawn): 10.9%.
For `COc1cccc(CNc2cnn(C)c(=O)c2Cl)c1`, the INHIBITION was 49.6%.
Take `Cc1ccc(C)c(-c2[nH]c3ccccc3c2C(=O)O)c1`: the INHIBITION was determined as 13.5%.
Consider `CNc1nc(C)cc(NCc2cc(C)cc3c(C)c(C)[nH]c23)n1`, for which the INHIBITION is recorded as 87.9%.
With `CC(O)CN1CCN(C(=O)c2cccn2Cc2ccccc2)CC1` (stereo not drawn), the INHIBITION was -0.113%.
Consider `Cc1ccccc1CS(=O)(=O)c1nnc(C(C)NC(=O)OC(C)(C)C)o1` (stereo not drawn), for which the INHIBITION was 46.6%.
Take `Cn1nc(Cn2cccn2)c2c1CN(C1CCOCC1)C2`: the INHIBITION is reported as 44.2%.
Next, `COc1ccc(CN2CCC3(CC2)CCN(CC(C)C)C3=O)cc1`: 13.2%; `CCN1CCCC1CNCc1cc2cc(OC)c(OC)cc2[nH]c1=O` (stereo not drawn): 18.3%.
Next, `CN1CCN(c2ccccc2CNC(=O)Cc2cccc(F)c2)CC1`: 30.3%; `Cc1nn(C)c(N(C)C)c1CNC1CCCCNC1=O` (stereo not drawn): 5.42%.
As for `O=C1NCCCCC1NC(=O)N1CCCc2ccccc21` (stereo not drawn), the INHIBITION is 34.2%.
Regarding `CC(C)COC(C)C(=O)NCCNC(=O)C(C)C` (stereo not drawn), the INHIBITION was 36.8%.
As for `Cc1ccc(C)c(N2CCN(CC3(O)CCNC3)CC2)c1` (stereo not drawn), the INHIBITION was determined as 50.5%.
As to `Cc1cc(C2CCCN2C(=O)c2cc3c(s2)CCC3)no1` (stereo not drawn), the INHIBITION is on record as 15.3%.
Next, `Cc1nc2ccccc2nc1CN(C)CC1CCCN1c1cccnn1` (stereo not drawn): 10.2%.
As for `CN(C)C(C)(C)CNCc1cn(C)nc1-c1cccnc1`, the INHIBITION amounted to 23.7%.
Next, `Cc1cc(C)n(CCCN(C)c2cc(C3CC3)ncn2)n1`: 8.7%; `O=S(=O)(NCCCN1CCCC1)c1cc(F)cc(F)c1`: 71.3%.
Regarding `Cc1nc(C2CCCN2CCCS(=O)(=O)c2ccccc2)no1` (stereo not drawn), the INHIBITION is listed as 3.603%.
Turning to `CN(C1CCN(c2ccccn2)CC1)S(=O)(=O)N1CCOCC1`, the INHIBITION came out at 55.4%.
As to `CNC(=O)[C@@]12CCO[C@@H]1CCN(S(=O)(=O)c1ccc(C)cc1)C2`, the INHIBITION is listed as 21.8%.
Next, `Cc1ccccc1N1CCCN(C(=O)CC2CN(C(C)C)CCO2)CC1` (stereo not drawn): 60.3%.
`COc1ncnc2c1CCN(C(=O)NCc1cccc(F)c1)CC2`: the INHIBITION was 17.2%.
As to `CN(C1CCN(c2ccccn2)CC1)S(=O)(=O)c1cccs1`, the INHIBITION worked out at 33%.
On to `CCOc1ccccc1C(=O)Nc1cccc(C[S+](C)[O-])c1C` (stereo not drawn), for which the INHIBITION was found to be 16.645%.
Next, `CCn1nc2c(cc1=O)CN(Cc1nc(C)c(C)o1)CC2`: -29.7%.
Consider `CCCn1cnc2c(cnn2-c2cccc(C)c2C)c1=O`, for which the INHIBITION is -70.6%.
Next, `Cc1cc(C2CCCN(CCS(=O)(=O)c3ccccc3)C2)n[nH]1` (stereo not drawn): -9.76%; `CCCOc1cccc(CNC(=O)CN2CCN(C)CC2C)c1` (stereo not drawn): 36.9%.
On to `Cc1ccc(NC2CCN(C(=O)c3cccc4[nH]ncc34)CC2)nn1`, for which the INHIBITION amounted to 55.4%.
Take `O=C(CCCN1CCOC1=O)Nc1cnn(-c2ccccc2Cl)c1`: the INHIBITION is recorded as 33.8%.
Take `COc1ccc(CC(=O)N2CCCC(n3cc(C)cn3)C2)c(OC)c1` (stereo not drawn): the INHIBITION came out at 7.08%.
As to `O=C(NCc1nc2cc(F)ccc2[nH]1)c1ccc[nH]1`, the INHIBITION was -7.16%.
Regarding `Cc1cc(O)nc(C2CN(CC3(O)CCOCC3)CCO2)n1` (stereo not drawn), the INHIBITION came to -34.6%.
With `CC(=O)NCCC1CCN(c2nc(C(C)(C)C)nc3c2cnn3C)CC1`, the INHIBITION was found to be 64.9%.
On to `COCC1CN(C(=O)c2cccs2)Cc2nccn2C1` (stereo not drawn), for which the INHIBITION came out at 67.5%.
`COCCNC(=O)NC1(c2ccccc2F)CC1`: the INHIBITION was determined as 20%.
As for `N#Cc1cccc(C(=O)NS(=O)(=O)c2ccc(C#N)c(Cl)c2)c1`, the INHIBITION came out at 50.7%.
For `CCCc1cncnc1N1CCC(NCc2ccc(O)cc2)CC1`, the INHIBITION is on record as 29.9%.
On to `CN1CCO[C@@H]2CN(S(=O)(=O)c3ccccc3)CC[C@@H]2C1`, for which the INHIBITION stood at 4.02%.
With `CCC(C)N(Cc1cnc(NC(C)C)nc1)Cc1ccsc1` (stereo not drawn), the INHIBITION worked out at 30.4%.
Turning to `CCOCC1CN(Cc2ccccn2)Cc2nn(CC3CC3)cc21` (stereo not drawn), the INHIBITION came out at -2.17%.
`CC(C)Nc1ncccc1C(=O)NCc1ccnn1C`: the INHIBITION was found to be 43%.
For the compound `COc1cc(-c2cnnc(NCC3CC3)n2)cc(OC)c1OC`, the INHIBITION was determined as 31.7%.
Take `COc1ccc(NC(=O)Cn2ccc3c(=O)n(C)ccc32)cc1OC`: the INHIBITION is listed as -14.2%.
Regarding `O=C(Cc1ccc2c(c1)OCO2)N1CCCN(c2ccccc2)CC1`, the INHIBITION is given as 11.8%.
In the case of `O=C(NCc1cccnc1-n1cncn1)c1cncc(Br)c1`, the INHIBITION is 43.8%.
In the case of `Cc1ccc(-c2cc(CNCCn3cc(C)cn3)on2)cc1` it was 60.4%; in that of `CC(C)NC(=O)c1sccc1N(C)S(=O)(=O)c1ccc(Cl)cc1`, 0%.
Next, `Cc1cc(C(=O)N2CCCN(Cc3cnn(C(C)C)c3)CC2)no1`: 39.3%; `CCc1ccc(CN2C[C@@H](C)C3(CCN(CC(=O)N(C)C)C3=O)C2)o1` (stereo partly drawn): 21.1%.
On to `CCc1cc(=O)[nH]c(-n2nc(C3CC3)cc2NC(=O)C2CC2)n1`, for which the INHIBITION was 91%.
With `CN(C)c1ncc(-c2ccc(F)cc2)c(C2CNCCO2)n1` (stereo not drawn), the INHIBITION stood at 15.1%.
Take `CCC(CO)N(Cc1cccs1)C(=O)CSC` (stereo not drawn): the INHIBITION is recorded as -36.3%.
In the case of `CNC(=O)Nc1cc(-c2ccc(Br)cc2)nn1CCO` it was -4.74%; in that of `Cc1cccc(Nc2cccc(C3CCCN(Cc4ncc[nH]4)C3)n2)n1` (stereo not drawn), 64.1%; in that of `COCC1CN(S(=O)(=O)c2cccc(F)c2)Cc2nccn2C1` (stereo not drawn), 41.2%.
For the compound `Cc1cc(CN(C)C(=O)NCc2ccccn2)no1`, the INHIBITION is on record as -22.8%.
